Test results as given in PubChem BioAssay AID720517 (National Center for Advancing Translational Sciences (NCATS), 2013).
Inconclusive results are not listed. A call without a number means that no potency is given here. Activity calls are given as the source filed them. The call rests on the fitted dose curve; in most records, active means well fitted activation curve with a large enough effect; inconclusive means small, poorly fitted or top-dose-only effect; inactive means flat fitted curve, though single readings scatter.

Assay: qHTS for Inhibitors of Cell Surface uPA Generation: FP59 Counterscreen for Cherry-picked Compounds
Details: FP59 anthrax toxin cytotoxicity counterscreen, cells; series mostly up to 115 µM

| Structure (SMILES) | Potency |
| --- | --- |
| CC1CS(=O)(=O)CCN1N=Cc1ccc([N+](=O)[O-])o1 (centres undefined) | inactive |
| O=C(Nc1cccc(C2=NCCN2)c1)Nc1cccc(C2=NCCN2)c1 | inactive |
| CC(C)C[C@H]1CN([C@@H](CC(C)C)CN2CCCC2CN2C(=S)NC[C@@H]2Cc2ccc(O)cc2)C(=S)N1CC1CCCCC1 (some centres undefined) | inactive |
| COc1ccc([C@H]2CC(=O)C=C(c3ccc(CNC(=O)OC(C)(C)C)cc3)C2)cc1 | inactive |
| C/C=C(/C(=C/C)c1ccc(O)cc1)c1ccc(O)cc1 | inactive |
| O=C(O)COc1ccccc1/C=N/NC(=O)CNC(=O)c1ccco1 | inactive |
| Cc1ccn(CCC(=O)N2CCc3ccccc32)n1 | inactive |
| CCN(CC)c1c([N+](=O)[O-])c(=O)sc2ccccc12 | inactive |
| COc1ccccc1C(=O)NCCC(=O)NCC(c1ccc(F)cc1)N1CCOCC1 (centres undefined) | inactive |
| Cc1ccc(C)c(S(=O)(=O)Nc2ccccc2C(=O)Nc2cc(C)on2)c1 | inactive |
| CCOc1ccc(-c2n[nH]c(=S)n2Cc2ccccc2)cc1 | inactive |
| Cc1nc(NC(=O)COC(=O)CCc2ccccc2)c(Cl)cc1Cl | inactive |
| COCCNC(=O)C(c1c[nH]c2ccccc12)N(C(=O)c1snc(C(N)=O)c1N)c1cccc(OC)c1 (centres undefined) | inactive |
| Cc1cccc(NC(=O)c2cc3c(=O)n4ccccc4nc3s2)c1 | inactive |
| C[C@@H](C(=O)Nc1ccc2ccccc2c1)[C@@H]1C[C@@]1(C)[C@@H](NC(=O)c1cccnc1)c1ccccc1 | inactive |
| N#C/C(N=Nc1ccccc1O)=N\Nc1ccccc1O | inactive |
| O=C(/C=C/c1cccc(Oc2ccccc2)c1)N1CCOCC1 | inactive |
| CCCOc1ccc(S(=O)(=O)NNC(=O)c2cc3ccccc3o2)cc1 | inactive |
| CCOc1ccccc1CN1CCCC(CNS(=O)(=O)c2ccc(OC)cc2)C1 (centres undefined) | inactive |
| CC(=O)Nc1ccc(NC(=O)CCCCCN2C(=O)c3ccccc3C2=O)cc1 | inactive |

| Structure (SMILES) | Potency |
| --- | --- |
| O=[N+]([O-])c1cccc(-c2noc(-c3cccs3)n2)c1 | inactive |
| Cc1nn(C)c(C)c1S(=O)(=O)N1CCC(C(=O)NC2CCCCCC2)CC1 | inactive |
| Cc1c([N+](=O)[O-])c2ccc(O)cc2n1-c1ccccc1 | inactive |
| O=C(NCC1CCCO1)c1c(O)c2cccc3c2n(c1=O)CCC3 (centres undefined) | inactive |
| O=C(NCCN1CCOCC1)c1ccc2c(c1)N(Cc1ccc(Cl)cc1)CCS2 | inactive |
| Cc1cc(C)n2nc(CNS(=O)(=O)c3ccc(F)c(C)c3)nc2n1 | inactive |
| O=C(Cn1cnc2c(OCc3ccccc3)ncnc21)NCCCN1CCCC1=O | inactive |
| COc1ccc(NS(=O)(=O)c2cc(NS(=O)(=O)c3cc(C(=O)O)ccc3OC)ccc2C)cc1 | inactive |
| O=C(c1cc([N+](=O)[O-])cc([N+](=O)[O-])c1)N(c1ccccn1)c1ccccn1 | inactive |
| Cc1cccc(N2C(=O)N3[C@H](c4ccc(F)cc4)[C@@H]4C(=O)N(C5CCCCC5)C(=O)[C@@H]4[C@]3(Cc3ccc(Cl)cc3)C2=O)c1 | inactive |
| O=C(Nc1cccc(NC(=O)c2ccc(F)cc2)c1)c1ccc(F)cc1 | inactive |
| CCS(=O)(=O)N1CCC(C(=O)NCc2ccc(OC)cc2OC)CC1 | inactive |
| COc1cc(OC)cc(C(=O)NC(C(=O)Nc2ccc3c(c2)CCC3)C(C)C)c1 (centres undefined) | inactive |
| COc1ccc(OC)c(S(=O)(=O)N2CCN(Cc3ccccc3)CC2)c1 | inactive |
| COC(=O)C1C(=O)c2c([nH]c(C(=O)OC3CCCCC3)c2C)CC1C (centres undefined) | inactive |
| CCOC(=O)N1CCN(C(=O)c2ccc3c(c2)sc2nc(-c4ccc(OC)cc4)cn23)CC1 | inactive |
| CCCCCOC(=O)Nc1nnc(CCCCC)s1 | inactive |
| CN(/N=C/c1cc(Cl)cc(Cl)c1O)C(=S)NC(C)(C)C | inactive |
| NC(=O)CC[C@H](NC(=O)c1ccc(F)cc1)C(=O)OCC(=O)Nc1c(F)c(F)c(F)c(F)c1F | inactive |
